ERG Ets-DNA blk: inhibitors of human ERG Ets domain-DNA interaction. fluorescence polarization, His-ERG Ets domain / labelled DNA. Potency, µM (doses to about 76.9 µM), inactives show at the top dose FP activity, negative = inhibition, actives largely listed as inhibitors. 370,000 compounds, 0.028% hits. AID 624246; active means well fitted inhibition curve with a large enough effect in the polarisation, with a control signal flat; inconclusive means small, poorly fitted or top-dose-only effect, or effect the other way, or a change in a side signal; inactive means no such curve, though single readings can be large or run the other way; the % refers to the polarisation;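 further: polarization taken with two DNA probes labelled with fluorescein and Texas red; potency means the concentration at half of the fitted maximal effect; % of control where 0% means no effect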
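His-tagged ERG Ets domain (1 uM in the protein solution; 300mM KCl, 50mM Tris-HCl, 1mM EDTA, 1mM DTT, pH 7.5) received compound, then a probe mix of 5 nM fluorescein-DNA and 100nM Texas-615-DNA. Fluorescence polarization was read for both dyes.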
D1 ag: human D1 receptor agonism; HEK293 T-REx D1 cells, calcium flux, agonist mode; 360,000 compounds, 1% hits; AID 504660; activation, % at 2 µM; in the data active means activation above about 30%; further: 0% is about no effect
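Agonism was scored from calcium flux recorded over 180 s (1 read/s) after pintool compound addition, following a 10-cycle baseline. Cells were inducible force-coupled HEK293 TREx D1, plated overnight at 30 C and loaded with no-wash calcium dye.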
D1 antag: blocks dopamine activation of the human D1 receptor; P21728; HEK293 TREx D1 cells, calcium flux, dopamine EC80; hits give low values; activity change, negative = inhibition, % at 10 µM; 360,000 compounds, 3.2% hits; AID 504652; in the data active means activity change below about -30%; further: on the % scale 0 is the no-effect control and ±100 the full control effect
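HEK293 T-REx cells expressing inducible, force-coupled D1 receptor; no-wash Ca dye, 30–90 min RT. Cmpd → 180 s read at 1 Hz → EC80 DA → 180 s read.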
DRD3 agonist: activates the human D3 dopamine receptor; D3R DiscoveRx beta-arrestin cells, luminescence, 90 min; AID 652048; max activation, %; P35462; 410,000 compounds, 0.58% hits; in the data active means max activation above about 30%; further: 0% is about no effect
Target sequence (P35462 whole entry, looked up): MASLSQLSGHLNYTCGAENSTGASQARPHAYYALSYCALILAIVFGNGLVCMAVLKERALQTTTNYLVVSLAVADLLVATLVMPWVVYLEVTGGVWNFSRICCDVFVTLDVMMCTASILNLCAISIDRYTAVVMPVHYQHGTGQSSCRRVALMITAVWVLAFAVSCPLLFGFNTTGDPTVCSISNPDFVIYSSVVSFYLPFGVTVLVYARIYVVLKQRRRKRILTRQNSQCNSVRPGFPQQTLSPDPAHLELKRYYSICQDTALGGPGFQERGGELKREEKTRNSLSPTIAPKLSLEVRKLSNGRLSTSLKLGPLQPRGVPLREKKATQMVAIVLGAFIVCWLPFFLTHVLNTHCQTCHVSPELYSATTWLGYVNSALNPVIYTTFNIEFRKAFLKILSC
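Cells at 1500/well, incubated overnight, then treated with pinned compounds (dopamine as control) for 90 min at 37 degrees C. DiscoveRx reagent added for 30 - 60 minutes at room temperature; luminescence read.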
D1 PAM: human D1 dopamine receptor positive modulation | P21728 | HEK293 TREx D1 cells, calcium flux, dopamine EC20 potentiation | potentiation, % at 10 µM | 360,000 compounds, 0.036% hits | AID 504651; in the data active means potentiation above about 30%; further: 0% is about no effect
DRD3 antagonist: antagonists of human D3 dopamine receptor; D3R cells, DiscoveRx beta-arrestin luminescence, antagonist mode; hits give low values; 360,000 compounds, 2.5% hits; P35462; AID 652054; max response, negative = inhibition, %; in the data active means max response below about -50%; inconclusive means no clear call, values can overlap the other calls; further: on the % scale 0 is the no-effect control and ±100 the full control effect
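Cells plated overnight at 1500 cells/well, then exposed to library compounds with dopamine controls for 90 minutes at 37 degrees C. DiscoveRx reagent added for 30–60 minutes at room temperature; luminescence read, quantitative HTS format.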
The depositor's hits bear a star; ? = inconclusive; · = no result given; ! = repeats disagree. The list is not random: actives were taken first. Their share in the collection is about 6.1%.

SMILES | ERG Ets-DNA blk | D1 ag | D1 antag | DRD3 agonist | D1 PAM | DRD3 antagonist
CCCc1cc(=O)oc2c(C)c(OCC(=O)NCCN3CCOCC3)ccc12 | 34% | 0 | 6 | 4 | -5 | -5
COCCCNC(=O)C1CCCN(S(=O)(=O)c2ccc(C)cc2)C1 (stereo not drawn) | · | -1 | 2 | 1 | 0 | 8
Cc1cccc(CSc2ncccc2C(=O)O)c1 | -1% | -3 | 10 | 1 | 0 | 10
Cc1ccc(Oc2ccc(Oc3ccc(C)cc3)nn2)cc1 | -3% | 44* | 1 | 5 | 1 | 6
CCCn1c2ccccc2c2cnn(CC(=O)NCCCN3CCN(c4ccccc4)CC3)c(=O)c21 | -7% | 11 | -24 | 4 | -13 | -83*
O=C(CCn1c(=O)oc2ccccc21)N1CCN(c2ccccc2F)CC1 | -6% | 2 | -4 | 31* | -10 | -9
COc1ccc(C(=O)c2ccccc2)cc1Br | 9% | 3 | -9 | 3 | -9 | 20
COc1cccc(OC)c1OCCN1CCC(C(=O)NC(c2ccccc2)c2ncccc2C)CC1 (stereo not drawn) | · | · | · | -18 | · | ?
Cc1ccc(NC(=O)C(NCc2ccccn2)c2ccccc2)cc1 (stereo not drawn) | -2% | 0 | -9 | 4 | -3 | 2
Cc1cc(C)c(C(=O)CN2C(=O)NC3(CCC(C)CC3)C2=O)cc1C (stereo not drawn) | 1% | 3 | -29 | -2 | -1 | -6
CCCCNC(=S)Nc1ccc2nc(N3CCN(CC)CC3)cc(C)c2c1 | -2% | 2 | 0 | -5 | -15 | 19
Fc1ccc(CN2CCN3CCCC3C2C2CCCCC2)cc1F (stereo not drawn) | -2% | 2 | 4 | -13 | 3 | -78*
Cc1nc2c(cc1NC(=O)C(C)(C)C)nc(C)n2Cc1ccccc1 | -10% | 0 | 7 | -3 | -2 | -1
CN1Cc2cccc3c2C(Cc2ccccc2S3)C1 (stereo not drawn) | -3% | 3 | -27 | -9 | -1 | -64*
O=C(Nc1c(-c2ccccc2)nc2ccccn12)c1ccccc1F | 18% | 2 | -75*! | 0 | -4 | 8
Cc1noc(C)c1S(=O)(=O)N(C)C[C@H]1OCc2cn(nn2)CCCC(=O)N([C@H](C)CO)C[C@@H]1C | · | · | · | 5 | · | 12
Cc1n[nH]c(=S)n1/N=C/c1ccc(OCc2ccc(Cl)cc2)cc1 | 3% | 1 | -34* | -12 | -2 | ?
CCOc1cc(C=NNC(=O)c2cccc(S(=O)(=O)N3CCCC3)c2)ccc1O | -9% | · | · | -2 | · | 0
COc1ccc(CN(CC2CCC(C(=O)O)CC2)C(=S)Nc2cc(C)cc(C)c2)cc1 (stereo not drawn) | 10% | 2 | 9 | -3 | 7 | 0
COc1cccc(CN2C(=O)c3ccccc3C2C(=O)NCCc2ccccc2)c1 (stereo not drawn) | -3% | 0 | 10 | -2 | 1 | ·
COc1ccc(NC(=O)CN(C)S(=O)(=O)c2ccc3c(c2)CCCN3C(C)=O)cc1 | -2% | 0 | -42*! | 0 | -1 | 12
O=C(Nc1nc(-c2ccccc2)c(-c2ccccc2)o1)c1ccc(F)cc1 | -13% | 3 | 2 | -28 | 5 | -100*
CC(=O)Nc1ccc(OCc2cn(CC(=O)c3ccc(O)cc3)nn2)cc1 | · | · | · | -21 | · | -114*
COCc1cccc(C2=CC(=O)C[C@H](c3ccc(OC)cc3)C2)c1 | -5% | -1 | -17 | -14 | -2 | 2
CC(=O)N(C1=C(O)c2ccccc2C(=O)C1=O)C1CCCCC1 | 2% | 0 | -38* | -31 | -1 | -17
SMILES | ERG Ets-DNA blk | D1 ag | D1 antag | DRD3 agonist | D1 PAM | DRD3 antagonist
COc1cc(NS(=O)(=O)c2cccc3nsnc23)c(C(=O)O)cc1OC | 0% | 3 | 1 | -4 | -8 | -83*
CCc1ccc(C(=O)COC(=O)c2cncc(Br)c2)cc1 | 1% | 3 | -17 | 4 | -7 | 9
Cc1cc2ccccc2n1CCNCc1c(C(=O)N2CCOCC2)nc2ccccn12 | 5% | 5 | 1 | -10 | -1 | 11
O=C(NC[C@@H]1CCCO1)c1cccc2c1C(=O)c1ccc(N3CCOCC3)cc1S2(=O)=O | 7% | · | · | 27 | · | 72
Cn1nnnc1SCC(=O)NNC(=O)c1ccc(F)cc1 | 1% | 2 | -1 | -3 | 6 | -57*
O=C(N/N=C/c1cc([N+](=O)[O-])cc(Br)c1O)C12CC3CCC(CC(C3)C1)C2 | -1% | 122* | -32* | -13 | 14 | -1
Cc1ccc(-c2nnc(SCC(=O)NNC(=O)COc3cccc4ccccc34)n2C)cc1 | · | 3 | 6 | · | -4 | ·
COc1ccccc1CNS(=O)(=O)c1ccc(-c2cc(C(F)(F)F)on2)s1 | 0% | 33* | -3 | -13 | -2 | ·
CN(c1ccc(C(=O)N2CCCCC2)cc1)S(=O)(=O)c1ccccc1 | 1% | 17 | -36* | -1 | 4 | 16
CC1CCN(C(=O)c2ncn(C)c2C(=O)N2CCC(C)CC2)CC1 | 3% | · | · | 13 | · | -51*
CCc1ccc2c(c1)C(c1ccncc1)=NNC(c1ccccc1)=N2 | -1% | 0 | 0 | -2 | -5 | 1
COc1ccc(NC(=O)/C(C#N)=C\c2ccc(N3CCOCC3)o2)cc1 | 20% | 213* | -20 | 9 | 0 | 1
O=C1CC[C@@H]2CC3(C[C@@H]4CCN1[C@H]24)Nc1cc(Cl)ccc1NC3=NC1CCCCC1 (stereo partly drawn) | 6% | · | · | -35 | · | -63*
COc1ccccc1N1CCN(CC(O)COc2ccc(C)cc2C)CC1 (stereo not drawn) | 10% | 3 | 0 | -20 | -7 | -94*
O=C1c2ccccc2C(=O)N1CCCCN(C(=O)c1cc([N+](=O)[O-])cc([N+](=O)[O-])c1)c1ccc(Cl)cc1 | 1% | 1 | -51* | 9 | -9 | 0
CCN1C(=O)/C(=C/C=C2\N(CC)c3cc(S(=O)(=O)N(C)C)ccc3N2c2ccccc2)SC1=S | 82% | 83* | 14 | -12 | -3 | ?
O=C1[C@@H]2Cc3c([nH]c4ccccc34)C(c3ccccc3)N2C(=O)CN1C1CCN(Cc2ccccc2)CC1 (stereo partly drawn) | 1% | 9 | -14 | -15 | -11 | -11
CCN(C(=O)COC(=O)c1ccc(OCc2c(C)noc2C)cc1)c1ccccc1 | -11% | 2 | 7 | -4 | 3 | 21
Cc1cc(OCCN2CCCCCC2)ccc1[N+](=O)[O-] | -1% | 1 | -9 | -15 | 3 | -68*
C=CCN1CC(c2nc3ccccc3n2CCOc2ccccc2)CC1=O (stereo not drawn) | 2% | 3 | -8 | -10 | -2 | -11
COc1ccc(OC)c(C2C3CN(C(C)C)CC=C3C(C#N)=C(N)C2(C#N)C#N)c1 (stereo not drawn) | -2% | 22 | -12 | 1 | -2 | -59*
O=C(COc1ncnc2ccccc12)Nc1ccc(Cl)c(S(=O)(=O)N2CCOCC2)c1 | -4% | 4 | -38* | 3 | -1 | 10
COc1ccc(C2=NOC(Cn3nc(-c4ccccc4)cc3C(=O)NCc3cccc(C(F)(F)F)c3)C2)cc1 (stereo not drawn) | 18% | · | · | 24 | · | 62
